# Assay outcomes deposited in PubChem BioAssay by National Center for Advancing Translational Sciences (NCATS).
# IL1B secr inh – blocks inflammasome-driven IL-1 beta release; THP-1 LPS/ATP IL-1B secretion, AlphaLISA, 16 h; hits give low values; 4.7% of 360,000 active; activity change, % at 57.5 µM; AID 743279; in the data active means activity change below about -50%; inconclusive means mostly about -30% to -49%
#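 Secreted IL-1B measured by AlphaLISA bead assay after 16 h compound exposure of THP-1 cells; compounds (final up to 57.5 uM) added 1 h before LPS (250 ng/mL) and ATP (1.25 mM) stimulation; lower signal means less secretion.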
# DRD3 agonist – agonists of human D3 dopamine receptor; 0.58% of 410,000 active; D3R DiscoveRx beta-arrestin cells, luminescence, 90 min; max activation, %; AID 652048; in the data active means max activation above about 30%
# Target sequence (P35462 whole entry, looked up): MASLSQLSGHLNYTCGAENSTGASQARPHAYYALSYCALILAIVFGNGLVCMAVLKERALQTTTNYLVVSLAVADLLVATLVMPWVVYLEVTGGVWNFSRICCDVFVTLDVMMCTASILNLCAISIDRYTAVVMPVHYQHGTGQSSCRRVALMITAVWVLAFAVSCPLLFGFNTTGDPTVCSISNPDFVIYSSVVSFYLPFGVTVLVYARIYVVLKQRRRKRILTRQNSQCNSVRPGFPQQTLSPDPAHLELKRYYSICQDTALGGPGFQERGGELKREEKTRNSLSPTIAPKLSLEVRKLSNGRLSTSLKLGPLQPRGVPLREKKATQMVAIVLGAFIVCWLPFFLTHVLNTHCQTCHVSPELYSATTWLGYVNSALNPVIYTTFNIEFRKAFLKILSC
#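 Agonist mode: compounds and dopamine controls were applied to plated cells for 90 min at 37 degrees C after an overnight attachment at 1500 cells/well. Luminescent read-out followed 30 - 60 minutes at room temperature with DiscoveRx detection reagent.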
# a7 integrin act – activates integrin-mediated alleviation for muscular dystrophy. Potency, µM (highest dose often 38.3 µM), most hits filed as activators. alpha7betagal myoblasts, beta-gal FDG fluorescence, 48 h. 0.064% of 350,000 active. AID 624291; further: nearly all actives have a fitted effect of over 60% in size
#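 alpha7betagal+/- myoblasts (passage 13, 250/well) treated 48 h at 37C with compounds at 1:260 dilution of DMSO stock. Lysed, then beta-galactosidase activity read as FDG fluorescence (ex 480/em 540) after 30 min, with pre-read for autofluorescence.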
# ATXN2 expr inh – ATXN2 expression inhibition; HEK-293 ATXN2-luciferase reporter, luminescence, 24 h; Potency, µM (doses to about 57 µM), hits mostly inhibitors; 0.72% of 360,000 active; further: nearly all actives have a fitted effect of over 55% in size
#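 ATXN2-luciferase reporter cells (luciferase flanked by upstream and downstream ATXN2 gene portions) were treated 24 h at 37 °C with compounds at up to 57 uM. SteadyGlo luminescence gave expression; GF-AFC fluorescence gave viability.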
# ATXN viability – cell viability loss in ATXN counter-screen. S2 cells (HEK-293 line with an ATXN2-luciferase reporter) viability, CellTiter-Fluor protease fluorescence, 24 h. Potency, µM (highest dose often 56.7 µM), actives largely listed as cytotoxic. 0.49% of 400,000 active; further: nearly all actives have a fitted effect of over 40% in size
# D3 antag – blocks the human D3 dopamine receptor; P35462; D3R cells, DiscoveRx beta-arrestin luminescence, antagonist mode; hits give low values; max response, negative = inhibition, %; 2.5% of 360,000 active; AID 652054; in the data active means max response below about -50%; inconclusive means no clear call, values can overlap the other calls
#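 Cells expressing the human receptor were seeded at 1500 cells/well, incubated overnight at 37 degrees C in 5% CO2, then exposed to library compounds with dopamine controls for 90 minutes at 37 degrees C before luminescent detection.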
# Numbers stand for hits; i = inactive; ? = inconclusive; nt = no result shown; ! = not confirmed by another sample; [ ] = another dose, or the depositor's remark. Compounds with a hit are over-represented: about 7% of the library has one in this group of screens. Unless noted, the call rests on the fitted dose curve; in most records, active means well fitted curve in the direction sought with a large enough effect; inconclusive means small, poorly fitted or top-dose-only effect, or another doubt; inactive means no such curve, though single readings can be large; an effect the other way counts as inactive or inconclusive.
SMILES,IL1B secr inh,DRD3 agonist,a7 integrin act,ATXN2 expr inh,ATXN viability,D3 antag
Cc1ccc(N/C=C(\C2OC(=O)c3ccccc32)[N+](=O)[O-])c(C)c1 (stereo not drawn),-77.2,i,i,i,i,i
COc1ccc(Nc2nc(N3CCOCC3)nc(N3CCOCC3)n2)c(OC)c1,i,i,i,i,i,i
Cc1cc(=O)n(CC(=O)N2CCN(c3ccccc3F)CC2)c2c1c(C)nn2C,nt,i,nt,nt,nt,nt
Cc1cc(C)[n+]2n1C(=O)C(c1ccccc1)=C2[O-],i,50!,i,i,?,i
CCCc1nc(NCCCOCC)c2nnn(Cc3ccccc3)c2n1,i,i,i,nt,i,i
Clc1ccc(Cl)c(OCCN2CCOCC2)c1,i,i,i,i,i,-51.8
Cc1ccc(N(CC(O)CN2CCOCC2)S(=O)(=O)c2ccc3ccccc3c2)cc1 (stereo not drawn),i,i,i,i,i,i
COc1ccc(C(=O)/C=C/c2ccc(OC)c(COc3ccccc3F)c2)cc1,-90,i,i,i,i,i
COc1c(CC=C(C)C)cc(C2CC(=O)c3c(O)cc(O)cc3O2)c(CC=C(C)C)c1O (stereo not drawn),i,i,i,?,?,i
COc1ccc(C(CNC(=O)c2cccc(S(=O)(=O)NCc3ccccc3)c2)N(C)C)cc1 (stereo not drawn),i,i,i,i,i,-71.3
Cc1ccc2nc(-c3cccc(NS(C)(=O)=O)c3)cc(-c3ccccc3)c2c1,-100,i,i,i,i,i
COc1ccc(Nc2ncnc3ccccc23)c(OC)c1,i,i,i,i,i,i
CCOC(=O)CSCc1c(C#N)c2ccccc2n1C,i,i,i,i,i,-52.4
Cn1cccc1C(C(=O)NC1CCCCC1)N(C(=O)Cc1cccs1)C1CC1 (stereo not drawn),i,i,i,i,?,i
COc1ccc(C(=O)O)cc1S(N)(=O)=O,i,i,i,i,i,-60
CCN(CC)c1ccc(C=C2C(=O)OC3(CCCCC3)OC2=O)cc1,i,i,i,i,i,i
Cc1ccc(C)c(N2CCN(C(=O)C3CCN(Cc4nc(-c5cccc(Cl)c5)oc4C)CC3)CC2)c1,nt,i,nt,i,i,nt
CCN(CC)c1ccc(/C=C2/C(=O)c3ccc(C(=O)O)cc3C2=O)cc1,i,i,i,i,i,-56
CCOC(=O)[C@]12CCC=C1N(Cc1ccc(Cl)cc1Cl)C(=O)[C@H](CC(=O)NCc1cccs1)C2,-61,i,nt,i,?,i
CC1=C(C(=O)N2CCOCC2)CC(CC(=O)NCC2CCCCC2)C(=O)N1Cc1ccc(C(C)(C)C)cc1 (stereo not drawn),-53.3,i,nt,i,?,i
Nc1ccc(/C=C/C(=O)c2cccs2)cc1,-109,i,i,i,nt,i
CC(C)(C)c1ccc(S(=O)(=O)N(CCCN2CCOCC2)Cc2cccs2)cc1,?,i,i,i,i,-67
COc1ccccc1CC(=O)Nc1ccc(S(=O)(=O)N(C)C2CCN(C)CC2)cc1,i,i,i,i,i,-51
COc1cc(C(=O)NCc2nnc(SCC(=O)NCCc3ccccc3)o2)cc(OC)c1OC,i,i,i,i,i,i
COc1ccc(CC(=O)Nc2ccc(-c3noc(-c4ccccc4OC)n3)cc2)cc1,-62.5,i,i,?,?,i
SMILES,IL1B secr inh,DRD3 agonist,a7 integrin act,ATXN2 expr inh,ATXN viability,D3 antag
C=CC[C@@H]1Cc2c(Br)ccc(Br)c2[C@@H](CC=C)N1,i,32.1,i,i,i,i
Cc1cccc(C)c1-n1nnnc1C(c1cccs1)N1CCN(C/C=C/c2ccccc2)CC1 (stereo not drawn),i,i,nt,i,i,-84.0
COc1ccccc1N1CCN(Cc2ccc(C(=O)O)cc2)CC1,i,i,i,i,i,i
CCOC(=O)[C@@H]1CCNC[C@@H]1c1ccccc1,i,i,i,i,i,i
C[C@]12CCC(=O)C=C1CC[C@@H]1[C@@H]2CC[C@@]2(C)[C@H]1CC[C@@]21CCC(=O)O1,i,i,i,nt,i,i
CC(=O)N1NC(=Nc2ccccc2)SC1(C)C,-75.1,i,i,i,i,i
Cc1c(NC(NC(=O)CC(C)C)C(Cl)(Cl)Cl)c(=O)n(-c2ccccc2)n1C (stereo not drawn),i,i,i,i,i,i
O=C(CN1C(=O)COc2ccc(S(=O)(=O)N3CCCCCC3)cc21)N1CCN(c2cccc(Cl)c2)CC1,nt,i,nt,i,?,nt
O=c1c2sccc2n(Cc2ccc(F)cc2)c(=O)n1-c1ccc(F)cc1,i,i,i,i,i,i
Cc1cc(NC(=O)c2cc(-c3ccncc3)nc3ccccc23)ccc1Br,-50,i,i,?,?,i
